Legend:
Assay in all cases: PBM binding z-score (relative to random genomic background probes); higher = stronger binding; sequences stand for … in GC…GCGATTGACAGCGTAGAATGAAGG
[1] = test system: FXR:RXRa (NR concentration 270 nM, RXRa partner concentration 90 nM)
Outline: (§1)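 Binding z-scores were set against random background probes. The data came from custom Agilent 4×180K protein-binding microarrays carrying double-stranded probes with 34-nt variable regions, incubated 1 h with ligand-free nuclear receptor dimers. Partner-specific antibodies detected binding, and scanned fluorescence was regression-normalized.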

[2] = test system: LXRa:RXRa (NR concentration 270 nM, RXRa partner concentration 90 nM)
Outline: as §1

[3] = test system: LXRa homodimer (NR concentration 270 nM)
Outline: as §1

[4] = test system: LXRb:RXRa (NR concentration 270 nM, RXRa partner concentration 90 nM)
Outline: as §1

[5] = test system: LXRb homodimer (NR concentration 270 nM)
Outline: as §1

[6] = test system: PPARa:RXRa (NR concentration 270 nM, RXRa partner concentration 90 nM)
Outline: as §1

[7] = test system: PPARg:RXRa (NR concentration 180 nM, RXRa partner concentration 90 nM)
Outline: as §1

[8] = test system: PPARg:RXRa 270nM:90nM, anti-RXR (NR concentration 270 nM, RXRa partner concentration 90 nM)
Outline: as §1

[9] = test system: PPARg:RXRa 30nM:10nM, anti-RXR (NR concentration 30 nM, RXRa partner concentration 10 nM)
Outline: as §1

[10] = test system: PPARg:RXRa 90nM:30nM, anti-RXR (NR concentration 90 nM, RXRa partner concentration 30 nM)
Outline: as §1

[11] = test system: PPARg:RXRa DBDmut IVT, anti-RXR (DBD mutation: RXRa K156A/R161A, NR concentration 270 nM, RXRa partner concentration 90 nM)
Outline: as §1

[12] = test system: PPARg:RXRa IVT, anti-PPARg (NR concentration 270 nM, RXRa partner concentration 90 nM)
Outline: as §1

[13] = test system: PPARg DBDmut:RXRa IVT, anti-PPARg (DBD mutation: PPARg1 K132A/R137A, NR concentration 270 nM, RXRa partner concentration 90 nM)
Outline: as §1

[14] = test system: PPARg DBDmut IVT, anti-PPARg (DBD mutation: PPARg1 K132A/R137A, NR concentration 270 nM)
Outline: as §1

[15] = test system: PPARg homodimer (NR concentration 180 nM)
Outline: as §1

[16] = test system: PXR:RXRa (NR concentration 270 nM, RXRa partner concentration 90 nM)
Outline: as §1

[17] = test system: PXR homodimer (NR concentration 270 nM)
Outline: as §1

[18] = test system: RARa:RXR (NR concentration 270 nM, RXRa partner concentration 90 nM)
Outline: as §1

[19] = test system: RARa homodimer (NR concentration 270 nM)
Outline: as §1

[20] = test system: RARb:RXRa (NR concentration 270 nM, RXRa partner concentration 90 nM)
Outline: as §1

Sequence | PBM binding z-score [1] | PBM binding z-score [2] | PBM binding z-score [3] | PBM binding z-score [4] | PBM binding z-score [5] | PBM binding z-score [6] | PBM binding z-score [7] | PBM binding z-score [8] | PBM binding z-score [9] | PBM binding z-score [10] | PBM binding z-score [11] | PBM binding z-score [12] | PBM binding z-score [13] | PBM binding z-score [14] | PBM binding z-score [15] | PBM binding z-score [16] | PBM binding z-score [17] | PBM binding z-score [18] | PBM binding z-score [19] | PBM binding z-score [20]
GCTTGTAGCTCAAGGTTAAGAAAGACTAAGCTAA | -0.0638 | 0.559 | -0.361 | 0.165 | -0.751 | 0.893 | -0.394 | 0.557 | -0.472 | 0.243 | -0.582 | -0.296 | -0.734 | -0.739 | -0.599 | 0.28 | -0.587 | 0.556 | -0.601 | 0.721
TGGCCTAGGTCATTGGGCCAGTATAGTACGCATC | 4.33 | 2.98 | -0.242 | 1.44 | -0.839 | 3.79 | 3.3 | 3.34 | 0.438 | 2.2 | 1.95 | 3.78 | -0.594 | -1.26 | 1.98 | 1.4 | -0.797 | 1.97 | -0.131 | 3.72
CGAACGAGGGCATGAGTTGACAGCAAATGCCGAT | 0.601 | 0.522 | -0.133 | 0.145 | -1.11 | 1.81 | 1.53 | 1.54 | -0.213 | 0.897 | 2.75 | 2.11 | -0.484 | -0.439 | 0.454 | 0.679 | 0.0292 | 0.954 | -0.609 | 2.21
CGTCCAAGATCAATGCTAGGTCAGTGAAAGCATT | 0.162 | 0.466 | 0.903 | 0.371 | 0.134 | 0.544 | -0.0678 | -0.118 | -0.166 | -0.214 | 0.0283 | 0.44 | -0.261 | 0.071 | 0.835 | 0.204 | 0.467 | 0.725 | 0.103 | 1.7
CCTCGAAGGACAACAGGAGGTCAGAGCTGCCAGA | 0.962 | 1.97 | 1.73 | 1.5 | -0.405 | 2.05 | 0.581 | 0.229 | -0.343 | -0.119 | -0.42 | 0.185 | -0.412 | -0.537 | 1.76 | 1.94 | 0.545 | 2.37 | 0.491 | 3.06
TCTAGTTGGTCAAAAGTCACACACTCGAAATGCG | 1.12 | 1.12 | 0.475 | 1.12 | 0.73 | 3.03 | 5.72 | 6.29 | 6.15 | 7.23 | 2.33 | 2.69 | 0.872 | 1.33 | 2 | 1.02 | 0.426 | 1.64 | 1.24 | 1.35
TATACAGGGTCAATGGCCAGAGTACGAATGTCGA | 5.92 | 5.45 | 1.39 | 3.89 | 2.05 | 5.16 | 5.11 | 4.94 | 2.12 | 3.87 | 1.79 | 3.99 | 1.48 | 1.03 | 1.97 | 3.23 | 0.633 | 3.75 | 0.771 | 4.05
ATCTCTAGTTAAAGATAGTTCAGTGAATGCAAAT | 0.285 | 1.29 | 0.86 | 0.823 | 0.612 | 0.58 | 0.585 | 0.484 | 0.404 | 0.51 | -0.115 | 0.245 | 0.633 | 1.63 | 0.523 | 0.98 | 1.18 | 1.1 | 1.54 | 0.647
AAAATGAGGTTATTAAGATCAGGGAATTGCGGTC | 1.95 | 1.63 | 0.3 | 1.44 | -0.0347 | 2.8 | 2.05 | 2.19 | 0.556 | 1.48 | 3.99 | 3.21 | 0.794 | 0.452 | 0.921 | 1.23 | 0.722 | 1.41 | 0.567 | 1.51
CCGACTGGGGCAGAACGGTTACCATACCATCCGG | -0.431 | -0.676 | -0.691 | -0.711 | -1.24 | -0.574 | 0.748 | -0.447 | -0.36 | -1.03 | 1.2 | 0.551 | -1.28 | -1.18 | -0.513 | -0.96 | -0.492 | -0.872 | -0.367 | 0.227
TCAAATAGGTAAATGCTAGGTGAAAGTCCGATCT | 1.32 | 0.737 | -0.0235 | 0.834 | -0.239 | 1.52 | 0.685 | 2.74 | 4.4 | 3.68 | 3.54 | 2.47 | 0.483 | 0.699 | 0.99 | 0.653 | 0.443 | 1.16 | 1.43 | 0.7
TAGCCTAGGTCCGATCGGGCCAGTATACGCTATA | -1.62 | -1.4 | -0.978 | -1.3 | -1.45 | -0.907 | -0.184 | -1.28 | -1.09 | -1.31 | -1.07 | -0.553 | -0.601 | -1.51 | -1.58 | -1.01 | -1.16 | -1.17 | -1.53 | -1
ATCTCTAGGTAAAAGTTCAGTGAGTCCCGAGGAT | 0.932 | 1.64 | 1.36 | 1.11 | 0.656 | 4.26 | 7.9 | 7.98 | 7.48 | 9.16 | 2.37 | 3.88 | 1.34 | 1.28 | 1.47 | 2.06 | 2.57 | 1.47 | 0.867 | 2.21
ATCTCTAGGTAAGAAGTTCAGTGAAAGAGAGGAC | 0.325 | 0.566 | 0.243 | 0.366 | 0.539 | 0.924 | 1 | 2.09 | 0.954 | 1.86 | 1.18 | 1.29 | 0.696 | 1.32 | 1.05 | 0.898 | 1.32 | 0.518 | 0.598 | 1.49

Source: the supplement of paper PMC6555819
